Assay results taken from PubChem BioAssay (Tox21).
Several values for one entry are separate records, joined by “and”; a condition that tells them apart may be missing. Identical values can stand only once. Results filed as inconclusive are left out. A call without a number means that no potency is given here. The source holds several records for some structures; these can differ, active in one and inactive in another. Activity calls are given as the source filed them. Unless noted, calls follow the shape of the dose curve; as a rule, active = well fitted curve in the direction sought with a large enough effect in the repeat runs; inconclusive = weak or mixed curves; inactive = no such curve, though single readings can be large; an effect the other way counts as inactive or inconclusive.

Assays:
[1] = biological target: Thyrotropin-releasing hormone receptor (Homo sapiens) (UniProt P34981); assay: qHTS assay to identify small molecule agonists of the thyrotropin-releasing hormone receptor (TRHR) signaling pathway (AID 1346891; calls by dose curve;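 also: HEK293 cells expressing TRHR with calcium dye readout; series mostly up to about 58 µM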)
Chain of Thyrotropin-releasing hormone receptor (Homo sapiens) (P34981 whole entry, looked up): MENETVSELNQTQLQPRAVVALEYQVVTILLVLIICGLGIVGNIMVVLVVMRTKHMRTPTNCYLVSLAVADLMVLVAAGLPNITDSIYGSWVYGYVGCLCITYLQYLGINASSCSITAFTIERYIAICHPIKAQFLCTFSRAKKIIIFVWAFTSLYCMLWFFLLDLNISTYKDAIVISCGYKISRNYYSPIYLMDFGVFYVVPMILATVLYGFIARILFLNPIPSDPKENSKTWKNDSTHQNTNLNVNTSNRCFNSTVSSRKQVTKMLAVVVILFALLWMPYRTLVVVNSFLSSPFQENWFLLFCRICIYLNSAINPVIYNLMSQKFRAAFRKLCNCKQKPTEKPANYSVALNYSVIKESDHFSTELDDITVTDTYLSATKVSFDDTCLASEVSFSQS
Method in brief: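 Agonist-mode calcium mobilisation screen: TRHR-transfected HEK293 cells cultured overnight (18 h), dye-loaded for 2 h at 37 °C, exposed to compounds, and monitored by fluorescence for 3 min.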

[2] = Human pregnane X receptor (PXR) small molecule agonists, qHTS cell viability counter screen (AID 1346977); also: nearly all actives have a fitted effect of over 50% in size; also: potency is read from the fitted curve at half-maximal effect
Method in brief: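 Measures live-cell protease fluorescence (CellTiter-Fluor) in PXR-Luc HepG2 cells treated 24hr with compounds at 37C. Cells had 5hr to attach before pin transfer of DMSO solutions.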

[3] = Caspase-3/7 induction in HepG2 cells by small molecules, qHTS assay (AID 1346978); also: nearly all actives have a fitted effect of over 15% in size
Method in brief: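 Caspase-3/7 induction was measured by Caspase-Glo 3/7 luminescence (30 min, room temperature) after a 17 hr compound exposure of wild-type HepG2 cells seeded at 2,000 per well and pre-incubated 5 hr.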

[4] = Caspase-3/7 induction in CHO-K1 cells by small molecules, qHTS assay (AID 1346980); also: nearly all actives have a fitted effect of over 15% in size; also: potency is read from the fitted curve at half-maximal effect
Method in brief: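 Luminescent Caspase-Glo 3/7 read (30min, room temperature) quantified apoptosis induction. Cells were wild-type CHO-K1, treated with compound for 17hr at 37 C and 5% CO2.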

[5] = Caspase-3/7 induction in HepG2 cells by small molecules, qHTS cell viability counter screen (AID 1346981); also: nearly all actives have a fitted effect of over 30% in size; also: potency is read from the fitted curve at half-maximal effect
Method in brief: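 Fluorescence read-out of live-cell protease activity (CellTiter-Fluor) after 1 hr with reagent. This was measured in the same wells as the caspase-3/7 luminescence, on HepG2 cells exposed to DMSO-dissolved compounds for 16 hr at 37 C.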

[6] = biological target: Nuclear receptor subfamily 1 group I member 2 (Homo sapiens) (UniProt O75469); assay: Human pregnane X receptor (PXR) small molecule agonists, qHTS assay (AID 1346982); also: nearly all actives have a fitted effect of over 35% in size; also: potency is read from the fitted curve at half-maximal effect
Chain of Nuclear receptor subfamily 1 group I member 2 (Homo sapiens) (O75469 whole entry, looked up): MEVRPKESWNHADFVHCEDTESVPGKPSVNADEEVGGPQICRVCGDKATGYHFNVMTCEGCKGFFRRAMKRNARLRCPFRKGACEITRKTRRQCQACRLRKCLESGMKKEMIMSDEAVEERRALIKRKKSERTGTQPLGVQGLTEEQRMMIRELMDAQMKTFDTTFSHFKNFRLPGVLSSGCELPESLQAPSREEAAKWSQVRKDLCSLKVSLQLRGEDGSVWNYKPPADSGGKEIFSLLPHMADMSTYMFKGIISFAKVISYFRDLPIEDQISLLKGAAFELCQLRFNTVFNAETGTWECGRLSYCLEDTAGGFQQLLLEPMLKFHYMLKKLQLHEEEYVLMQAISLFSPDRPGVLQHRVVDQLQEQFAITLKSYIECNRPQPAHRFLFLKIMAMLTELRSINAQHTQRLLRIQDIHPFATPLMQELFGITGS
Method in brief: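 HepG2 PXR-Luc reporter line, 5% charcoal-stripped FBS; 5 hr pre-incubation, compound (DMSO) 24 hr at 37 C/5% CO2; ONE-Glo 30 min RT; luminescence read-out.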

[7] = Caspase-3/7 induction in CHO-K1 cells by small molecules, qHTS cell viability counter screen (AID 1346979); also: nearly all actives have a fitted effect of over 35% in size; also: potency is read from the fitted curve at half-maximal effect
Method in brief: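 In the same wells as the caspase read, viability of compound-treated wild-type CHO-K1 cells was assessed using CellTiter-Fluor, added after 16hr at 37C and measured by fluorescence following 1hr further incubation.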

[8] = biological target: Nuclear receptor subfamily 1 group I member 2 (Rattus norvegicus) (UniProt Q9R1A7); assay: Rat pregnane X receptor (rPXR) activation by small molecules, qHTS assay (AID 1346983); settings: rPXR luciferase reporter cells, One-Glo luminescence, 24 h; max activation: stronger effect = higher value; also: nearly all actives have a fitted effect of over 20% in size; also: potency is read from the fitted curve at half-maximal effect
Chain of Nuclear receptor subfamily 1 group I member 2 (Rattus norvegicus) (Q9R1A7 whole entry, looked up): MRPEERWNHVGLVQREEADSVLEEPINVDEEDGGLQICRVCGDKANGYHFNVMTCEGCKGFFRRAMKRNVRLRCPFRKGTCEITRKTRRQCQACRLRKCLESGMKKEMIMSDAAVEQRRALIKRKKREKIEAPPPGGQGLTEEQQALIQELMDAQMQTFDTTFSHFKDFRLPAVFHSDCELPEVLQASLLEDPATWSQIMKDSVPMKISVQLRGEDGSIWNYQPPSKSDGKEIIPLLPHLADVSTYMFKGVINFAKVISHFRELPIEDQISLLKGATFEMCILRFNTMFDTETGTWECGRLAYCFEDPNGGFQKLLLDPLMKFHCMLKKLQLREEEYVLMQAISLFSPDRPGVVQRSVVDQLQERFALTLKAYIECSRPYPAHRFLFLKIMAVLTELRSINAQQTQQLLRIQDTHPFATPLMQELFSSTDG
Method in brief: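 Luminescent readout (One-Glo luciferase, 30 min room temperature) followed 24 hr compound treatment at 37 C of rPXR cells plated 2,000 per well and preincubated 5hr; qHTS format with compounds delivered in DMSO.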

[9] = biological target: Nuclear receptor subfamily 1 group I member 2 (Homo sapiens) (UniProt O75469); assay: CYP3A4 induction through human pregnane X receptor (PXR) by small molecules, qHTS assay (AID 1346984); also: nearly all actives have a fitted effect of over 40% in size
Method in brief: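 HepG2-derived DPX-2 line carrying PXR plus a CYP3A4-promoter luciferase reporter; cells plated 5 hr, compound-exposed 24 hr at 37C. CYP3A4 activity probed with 3uM (final) Luciferin-IPA for 3hr, then luciferase read after One-Glo.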

[10] = biological target: Nuclear receptor subfamily 1 group I member 2 (Homo sapiens) (UniProt O75469); assay: Human pregnane X receptor (PXR) activation by small molecules, qHTS assay (AID 1346985); also: nearly all actives have a fitted effect of over 40% in size; also: potency is read from the fitted curve at half-maximal effect
Method in brief: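 DPX-2 cells (HepG2 co-transfected with a PXR response element and a CYP3A4-promoter luciferase construct) were seeded at 2,000 per well, rested 5 hr at 37C, then exposed to DMSO-dissolved compounds for 24 hr. Activation was read as luciferase luminescence.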

Structure (SMILES) | Potency [1] | Potency [2] | Potency [3] | Potency [4] | Potency [5] | Potency [6] | Potency [7] | Potency [8] | Potency [9] | Potency [10] | max activation [8]
CC(C)=CCC/C(C)=C/CC/C(C)=C/CCC(=O)OC/C=C(\C)CCC=C(C)C | inactive | inactive | inactive | inactive | inactive | inactive |  |  |  |  | 
COc1cc(C(=O)NC2CCN(C)CC2)ccc1Nc1ncc2c(n1)N(C1CCCC1)CC(F)(F)C(=O)N2C | inactive | 8.88 µM (active) |  |  | 15.8 µM (active) |  | 0.499 µM (active) |  |  |  | 
Cc1cc(O)ccc1O | inactive | inactive |  | inactive |  |  | 31 µM (active) |  |  |  | 
C=C(C)C(=O)OCCCCCCCCCCCCC | inactive | inactive | inactive |  | inactive | inactive |  |  |  |  | 
CCOC(=O)c1ccc(C#Cc2ccc3c(c2)C(C)(C)CCS3)nc1 | inactive | inactive |  | inactive | inactive | 33.5 µM (active) | inactive | 10 µM (active) | inactive | inactive | 
C[C@@H](O)[C@H]1C(=O)N2C(C(=O)O)=C([C@H]3CCCO3)S[C@H]12 | inactive | inactive | inactive | inactive | inactive | inactive |  |  |  | inactive | -4.46% (inactive)
COc1ncnc(NS(=O)(=O)c2ccc(N)cc2)c1OC | inactive | inactive |  | inactive |  | inactive | inactive |  |  | inactive | -3.86% (inactive)
COC(=O)[C@H]1[C@H]2C[C@@H]3c4[nH]c5cc(OC)ccc5c4CCN3C[C@H]2C[C@@H](OC(=O)/C=C/c2ccc(O)c(OC)c2)[C@@H]1OC | inactive | 23.7 µM (active) | inactive | inactive |  | 11.9 µM (active) |  |  |  |  | 
C=C(C)[C@@H]1CCC2=CCC[C@@H](C)[C@]2(C)C1 | inactive | inactive | inactive | inactive | inactive | 38.6 µM (active) |  |  |  |  | 
CN1C(=O)c2ccccc2C1=O | inactive | inactive | inactive | inactive | inactive | inactive |  |  |  |  | 
CCCC(C(=O)OCCN(CC)CC)(c1ccccc1)c1ccccc1 | inactive | 26.6 µM (active) | inactive |  |  | 10.6 µM (active) |  | 22.4 µM (active) |  | 15.8 µM (active) | 
C=CCc1ccccc1OCC(O)CNC(C)C (centres undefined) | inactive | inactive | inactive | inactive | inactive | inactive |  |  |  |  | 
CCOC(=O)C1=C(C)NC(C)=C(C(=O)OC)C1c1cccc(Cl)c1Cl (centres undefined) | inactive | inactive |  | inactive | inactive |  | 13.3 µM (active) |  |  |  | 
C[C@@H]1CC(=O)NN=C1c1ccc(NN=C(C#N)C#N)cc1 | inactive | 16.8 µM (active) and 21.1 µM (active) |  | inactive and 13.3 µM (active) | 18.8 µM (active) and 23.7 µM (active) | 11.9 µM (active) and 21.1 µM (active) | 11.9 µM (active) | 14.1 µM (active) |  | inactive | 
O=C(OCC(O)CO)c1ccccc1Nc1ccnc2cc(Cl)ccc12 (centres undefined) | inactive | 26.6 µM (active) | inactive | inactive |  | 11.9 µM (active) |  |  |  | inactive | -2.2% (inactive)
C=C1CCC2CC1C2(C)C (centres undefined) | inactive | inactive | inactive | inactive | inactive | inactive |  |  |  |  | 
c1cc(N(CC2CO2)CC2CO2)ccc1Cc1ccc(N(CC2CO2)CC2CO2)cc1 (centres undefined) | inactive | 54.5 µM (active) |  | inactive | 61.1 µM (active) | 27.3 µM (active) | 54.5 µM (active) |  |  |  | 
CCn1cc(C(=O)O)c(=O)c2cc(F)c(N3CCNCC3)cc21 | inactive | inactive | inactive | inactive | inactive | inactive |  |  | inactive |  | 7.46% (inactive)
COc1ccc(OC(=O)N(CC(=O)O)Cc2ccc(OCCc3nc(-c4ccccc4)oc3C)cc2)cc1 | inactive | inactive |  | inactive | inactive | inactive | inactive |  |  |  | 
Oc1cccc(Nc2ccccc2)c1 | inactive | inactive | inactive | inactive |  | 63.8 µM (active) |  |  |  |  | 
CN1CC(=O)N2[C@H](c3ccc4c(c3)OCO4)c3[nH]c4ccccc4c3C[C@@H]2C1=O | inactive | inactive | inactive | inactive | inactive |  |  |  |  |  | 0.614% (inactive)
N#CCc1ccc(Cl)cc1Cl | inactive | inactive | inactive | inactive | inactive |  |  |  |  |  | 
C=C/C(C)=C/C/C=C(\C)CCC=C(C)C | inactive | inactive | inactive | inactive | inactive | 27.3 µM (active) |  |  |  |  | 
CC(CN(C)C)C(C)(O)Cc1ccc(Cl)cc1 (centres undefined) | inactive | inactive |  | inactive |  |  | inactive |  |  | inactive | -1.26% (inactive)
COc1cc(N)c(Cl)cc1C(=O)NC1CCN(CCCOc2ccc(F)cc2)CC1OC (centres undefined) | inactive | 29.8 µM (active) | inactive | inactive |  | inactive |  |  |  | inactive | -2.9% (inactive)
O=C(O)c1cccc(-c2noc(-c3ccccc3F)n2)c1 | inactive | inactive | inactive | inactive |  | 0.006 µM (active) |  |  | inactive | inactive | 
CN1C(=O)OC(C)(C)C1=O | inactive | inactive | inactive |  | inactive | 37.9 µM (active) |  |  |  | inactive | -2.55% (inactive)
Brc1cc2ccccc2c2ccccc12 | inactive | inactive |  | inactive | inactive |  | inactive |  |  |  | 
C=C1c2cccc(O)c2C(O)=C2C(=O)[C@]3(O)C(O)=C(C(N)=O)C(=O)[C@@H](N(C)C)[C@@H]3[C@@H](O)[C@H]12 | inactive | inactive | inactive | inactive |  | inactive |  |  |  | inactive | -2.64% (inactive)
